Data as given in PubChem BioAssay (NCATS).
Inconclusive results are not listed. Calls of active or inactive are those of the source. Unless noted, the call rests on the fitted dose curve; in most records, active means well fitted curve in the direction sought with a large enough effect; inconclusive means small, poorly fitted or top-dose-only effect, or another doubt; inactive means no such curve, though single readings can be large; an effect the other way counts as inactive or inconclusive.

Assays:
MKL-2 = assay: qHTS assay to identify novel small-molecules to repurpose for Merkel cell carcinoma treatment (AID 1296009); conditions: MCC and control cell lines, CellTiter-Glo viability, 72 h; series mostly up to 46 µM; further: nearly all actives have a fitted effect of over 60% in size; on activity change, negative = cytotoxicity: on the % scale 0 is the no-effect control and ±100 the full control effect
In short: (§1)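 After compound transfer in DMSO, plates were kept 72 hr at 37 degree celsius. Luminescent ATP signal from CellTiter-Glo served as viability measure, normalized against DMSO and no-cell controls.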

NIH3T3 = assay: as above; conditions: MCC and control cell lines, CellTiter-Glo viability, 72 h; at 44.8 µM (top of the series) unless noted
In short: as §1

UISO = assay: as above; conditions: MCC and control cell lines, CellTiter-Glo viability, 72 h; series mostly up to 46 µM
In short: as §1

WaGa = assay: as above; conditions: MCC and control cell lines, CellTiter-Glo viability, 72 h; series mostly up to 46 µM
In short: as §1

C33A = assay: Primary qHTS to identify gynecologic anti-cancer compounds using libraries of approved drugs and bioactive compounds (AID 1345084); conditions: Gynecologic cancer cell panel viability, ATPlite luminescence, 48 h; series mostly up to 57.5 µM; further: on the % scale 0 is the no-effect control and ±100 the full control effect; nearly all actives have a fitted effect of over 55% in size
In short: (§2)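 Cytotoxicity screen measuring ATP content by luciferase luminescence. Each compound is applied at five concentrations for 48 h at 37 C with 5% CO2.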

CAOV3 = assay: as above; conditions: Gynecologic cancer cell panel viability, ATPlite luminescence, 48 h; series mostly up to 57.5 µM
In short: as §2

CASKI = assay: as above; conditions: Gynecologic cancer cell panel viability, ATPlite luminescence, 48 h; series mostly up to 57.5 µM
In short: as §2

Es-2 = assay: as above; conditions: Gynecologic cancer cell panel viability, ATPlite luminescence, 48 h; series mostly up to 57.5 µM
In short: as §2

HeLa = assay: as above; conditions: Gynecologic cancer cell panel viability, ATPlite luminescence, 48 h; series mostly up to 57.5 µM
In short: as §2

Hek293T = assay: as above; conditions: Gynecologic cancer cell panel viability, ATPlite luminescence, 48 h, control line for the selectivity index; series mostly up to 57.5 µM
In short: as §2

JEG-3 = assay: as above; conditions: Gynecologic cancer cell panel viability, ATPlite luminescence, 48 h; series mostly up to 57.5 µM
In short: as §2

OV90 = assay: as above; conditions: Gynecologic cancer cell panel viability, ATPlite luminescence, 48 h; series mostly up to 57.5 µM
In short: as §2

PA-1 = assay: as above; conditions: Gynecologic cancer cell panel viability, ATPlite luminescence, 48 h; series mostly up to 57.5 µM
In short: as §2

SKOV3 = assay: as above; conditions: Gynecologic cancer cell panel viability, ATPlite luminescence, 48 h; series mostly up to 57.5 µM
In short: as §2

Tov-21-G = assay: as above; conditions: Gynecologic cancer cell panel viability, ATPlite luminescence, 48 h; series mostly up to 57.5 µM
In short: as §2

Tov112D = assay: as above; conditions: Gynecologic cancer cell panel viability, ATPlite luminescence, 48 h; series mostly up to 57.5 µM
In short: as §2

[1] = Drug repurposing screens with cells derived from glioblastoma tumor samples (AID 1345199); conditions: GBM patient neurospheres viability, ATP luminescence, 48 h; further: nearly all actives have a fitted effect of over 40% in size; further: potency means the concentration at half of the fitted maximal effect; on activity, negative = cell killing: on the % scale 0 is the no-effect control and ±100 the full control effect
In short: (§3)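 Four patient lines of CD133+ GBM neurospheres were screened at several concentrations; hits were retested in those lines plus three slower-growing GBM lines, using 48-hour treatment and ATP-based viability.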

astro = assay: as above; conditions: viability, ATP luminescence, 48 h; series mostly up to 45.9 µM
In short: as §3

[2] = target: Nuclear receptor subfamily 1 group I member 2 (Rattus norvegicus) (UniProt Q9R1A7); assay: qHTS assay for small molecule activators of the rat pregnane X receptor (rPXR) signaling pathway (AID 651751; call rule not given here; further: 0% is about no effect); conditions: rPXR reporter cells, luciferase (One-Glo), 24 h
[3] = at 45.9 µM (top of the series), tumour line B
[4] = at 46.1 µM (top of the series), tumour line C
[5] = at 45.9 µM (top of the series), tumour line D
[6] = at 46 µM (top of the series), tumour line A

Nuclear receptor subfamily 1 group I member 2 (Rattus norvegicus), sequence (Q9R1A7 whole entry, looked up): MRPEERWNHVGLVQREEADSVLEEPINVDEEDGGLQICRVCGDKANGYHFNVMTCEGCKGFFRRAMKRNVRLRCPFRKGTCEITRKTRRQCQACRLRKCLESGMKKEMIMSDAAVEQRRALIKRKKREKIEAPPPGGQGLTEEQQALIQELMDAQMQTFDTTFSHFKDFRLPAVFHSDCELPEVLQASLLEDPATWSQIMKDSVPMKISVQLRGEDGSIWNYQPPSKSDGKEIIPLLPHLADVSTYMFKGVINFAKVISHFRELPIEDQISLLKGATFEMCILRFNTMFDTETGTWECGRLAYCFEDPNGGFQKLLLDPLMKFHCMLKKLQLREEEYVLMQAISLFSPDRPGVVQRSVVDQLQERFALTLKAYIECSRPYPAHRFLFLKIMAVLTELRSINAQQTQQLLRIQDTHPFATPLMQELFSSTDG

CCCCN(CCCC)CCCOC(=O)c1ccc(N)cc1
inactive: Potency (MKL-2) | outcome (NIH3T3) | Potency (UISO) | Potency (WaGa) | Potency (C33A) | Potency (CAOV3) | Potency (CASKI) | Potency (Es-2) | Potency (HeLa) | Potency (Hek293T) | Potency (JEG-3) | Potency (OV90) | Potency (PA-1) | Potency (SKOV3) | Potency (Tov-21-G) | Potency (Tov112D) | activity, negative = cell killing ([1]; at 20 µM (top of the series), tumour line C) -6.46% | activity, negative = cell killing ([1]; at 21.2 µM (top of the series), tumour line B) 6.6% | activity, negative = cell killing ([1]; at 21.2 µM (top of the series), tumour line D) -16% | Potency (astro)

CCN(CC)CCNC(C(=O)OCCC(C)C)c1ccccc1 (configuration not stated)
active: Potency ([1]; tumour line A) 25.1 µM
inactive: Potency (MKL-2) | outcome (NIH3T3) | Potency (UISO) | Potency (WaGa) | Potency (C33A) | Potency (CAOV3) | Potency (CASKI) | Potency (Es-2) | Potency (HeLa) | Potency (Hek293T) | Potency (JEG-3) | Potency (OV90) | Potency (PA-1) | Potency (SKOV3) | Potency (Tov-21-G) | Potency (Tov112D) | activity, negative = cell killing [1, 3] -12.5% | activity, negative = cell killing [1, 4] 6.2% | Potency (astro)

CC(C)(C)C(=O)NCCCC(=O)O
inactive: Potency (MKL-2) | outcome (NIH3T3) | Potency (UISO) | Potency (WaGa) | Potency (C33A) | Potency (CAOV3) | Potency (CASKI) | Potency (Es-2) | Potency (HeLa) | Potency (Hek293T) | Potency (JEG-3) | Potency (OV90) | Potency (PA-1) | Potency (SKOV3) | Potency (Tov-21-G) | Potency (Tov112D) | activity, negative = cell killing [1, 3] -17.2% | activity, negative = cell killing [1, 5] -2.84% | activity, negative = cell killing [1, 4] -20.2% | Potency (astro)

CCCCC(CC)COC(=O)c1ccccc1O (configuration not stated)
inactive: Potency (MKL-2) | outcome (NIH3T3) | Potency (UISO) | Potency (WaGa) | Potency (C33A) | Potency (CAOV3) | Potency (CASKI) | Potency (Es-2) | Potency (HeLa) | Potency (Hek293T) | Potency (JEG-3) | Potency (OV90) | Potency (PA-1) | Potency (SKOV3) | Potency (Tov-21-G) | Potency (Tov112D) | activity, negative = cell killing [1, 3] -9.83% | activity, negative = cell killing [1, 5] -3.06% | activity, negative = cell killing [1, 4] 2.02% | Potency (astro) | max response [2] 2.15%

COc1ccc2cc1Oc1cc3c(cc1OC)CC[N+](C)(C)[C@H]3Cc1ccc(cc1)Oc1c(OC)c(OC)cc3c1[C@@H](C2)[N+](C)(C)CC3
inactive: Potency (MKL-2) | outcome (NIH3T3) | Potency (UISO) | Potency (WaGa) | Potency (C33A) | Potency (CAOV3) | Potency (CASKI) | Potency (Es-2) | Potency (HeLa) | Potency (Hek293T) | Potency (JEG-3) | Potency (OV90) | Potency (PA-1) | Potency (SKOV3) | Potency (Tov-21-G) | Potency (Tov112D) | activity, negative = cell killing [1, 3] -14.8% | activity, negative = cell killing [1, 5] -5.75% | activity, negative = cell killing [1, 4] -3.48% | Potency (astro)

NC(N)=NCCC[C@H](N)C(=O)O
inactive: activity change, negative = cytotoxicity (MKL-2) 13.9% [at 4.84 µM] | outcome (NIH3T3) inactive [at 4.96 µM] | activity change, negative = cytotoxicity (UISO) 9.23% [at 4.84 µM] | activity change, negative = cytotoxicity (WaGa) 4.2% [at 4.84 µM] | activity change, negative = cytotoxicity (C33A) -3.38% [at 6.55 µM] | activity change, negative = cytotoxicity (CAOV3) 24.7% [at 6.55 µM] | activity change, negative = cytotoxicity (CASKI) 1.66% [at 6.55 µM] | activity change, negative = cytotoxicity (Es-2) 2.88% [at 6.55 µM] | activity change, negative = cytotoxicity (HeLa) 8.2% [at 6.55 µM] | activity change, negative = cytotoxicity (Hek293T) 14.9% [at 6.55 µM] | activity change, negative = cytotoxicity (JEG-3) 7.79% [at 6.55 µM] | activity change, negative = cytotoxicity (OV90) 6.81% [at 6.55 µM] | activity change, negative = cytotoxicity (PA-1) 23.1% [at 6.55 µM] | activity change, negative = cytotoxicity (SKOV3) 0% [at 6.55 µM] | activity change, negative = cytotoxicity (Tov-21-G) -4.36% [at 6.55 µM] | activity change, negative = cytotoxicity (Tov112D) 4.12% [at 6.55 µM] | activity, negative = cell killing [1, 3] -14.6% | activity, negative = cell killing [1, 5] -0.948% | activity, negative = cell killing [1, 6] -22.1% | activity, negative = cell killing [1, 4] 18.8% | Potency (astro)

C[C@](N)(Cc1ccc(O)cc1)C(=O)O
inactive: activity change, negative = cytotoxicity (MKL-2) 7.48% [at 4.84 µM] | outcome (NIH3T3) inactive [at 4.96 µM] | activity change, negative = cytotoxicity (UISO) 17.6% [at 4.84 µM] | activity change, negative = cytotoxicity (WaGa) -0.23% [at 4.84 µM] | activity change, negative = cytotoxicity (C33A) 11.8% [at 6.55 µM] | activity change, negative = cytotoxicity (CAOV3) 1.31% [at 6.55 µM] | activity change, negative = cytotoxicity (CASKI) 2.23% [at 6.55 µM] | activity change, negative = cytotoxicity (Es-2) -8.81% [at 6.55 µM] | activity change, negative = cytotoxicity (HeLa) 0.756% [at 6.55 µM] | activity change, negative = cytotoxicity (Hek293T) -0.946% [at 6.55 µM] | activity change, negative = cytotoxicity (JEG-3) 2.69% [at 6.55 µM] | activity change, negative = cytotoxicity (OV90) 0.672% [at 6.55 µM] | activity change, negative = cytotoxicity (PA-1) 12.1% [at 6.55 µM] | activity change, negative = cytotoxicity (Tov-21-G) -3.06% [at 6.55 µM] | activity change, negative = cytotoxicity (Tov112D) 0.865% [at 6.55 µM] | activity, negative = cell killing [1, 3] -4.97% | activity, negative = cell killing [1, 5] 3.89% | activity, negative = cell killing [1, 6] -16.9% | activity, negative = cell killing [1, 4] 0.308% | Potency (astro)

N[C@@H](CSCCCO)C(=O)O
inactive: Potency (MKL-2) | outcome (NIH3T3) inactive [at 17.4 µM] | Potency (UISO) | Potency (WaGa) | Potency (C33A) | Potency (CAOV3) | Potency (CASKI) | Potency (Es-2) | Potency (HeLa) | Potency (Hek293T) | Potency (JEG-3) | Potency (OV90) | Potency (PA-1) | Potency (SKOV3) | Potency (Tov-21-G) | Potency (Tov112D) | Potency (astro)

O=C(O)CN1C(=O)c2cccc3cccc(c23)C1=O
inactive: Potency (MKL-2) | Potency (UISO) | Potency (WaGa) | Potency (C33A) | Potency (CAOV3) | Potency (CASKI) | Potency (Es-2) | Potency (HeLa) | Potency (Hek293T) | Potency (JEG-3) | Potency (OV90) | Potency (PA-1) | Potency (SKOV3) | Potency (Tov-21-G) | Potency (Tov112D) | activity, negative = cell killing [1, 3] -8.91% | activity, negative = cell killing [1, 5] -13.3% | activity, negative = cell killing [1, 6] -27.1% | activity, negative = cell killing [1, 4] -19.2% | Potency (astro)

OCC(O)CN1CCN(c2ccccc2)CC1 (configuration not stated)
inactive: Potency (MKL-2) | outcome (NIH3T3) | Potency (UISO) | Potency (WaGa) | Potency (C33A) | Potency (CASKI) | Potency (Es-2) | Potency (HeLa) | Potency (Hek293T) | Potency (JEG-3) | Potency (OV90) | Potency (PA-1) | Potency (SKOV3) | Potency (Tov-21-G) | Potency (Tov112D) | activity, negative = cell killing [1, 3] -18.5% | activity, negative = cell killing [1, 5] -7.12% | activity, negative = cell killing [1, 4] -25.1% | Potency (astro)

O=C1OC(OC(=O)c2cccnc2Nc2cccc(C(F)(F)F)c2)c2ccccc21 (configuration not stated)
inactive: Potency (MKL-2) | Potency (UISO) | Potency (WaGa) | Potency (C33A) | Potency (CAOV3) | Potency (CASKI) | Potency (Es-2) | Potency (HeLa) | Potency (Hek293T) | Potency (JEG-3) | Potency (OV90) | Potency (PA-1) | Potency (SKOV3) | Potency (Tov-21-G) | Potency (Tov112D) | activity, negative = cell killing [1, 3] -18.8% | activity, negative = cell killing [1, 5] 3.71%

Nc1nc2c(ncn2CCC(CO)CO)c(=O)[nH]1
inactive: Potency (MKL-2) | outcome (NIH3T3) | Potency (UISO) | Potency (WaGa) | Potency (C33A) | Potency (CAOV3) | Potency (CASKI) | Potency (Es-2) | Potency (HeLa) | Potency (Hek293T) | Potency (JEG-3) | Potency (OV90) | Potency (PA-1) | Potency (SKOV3) | Potency (Tov-21-G) | Potency (Tov112D) | Potency (astro)
